This note sets out measurements from PubChem BioAssay.

Values joined by “and” are separate entries in the source; they are usually repeats but may differ in a detail not shown here. Equal values may be shown once. Results filed as inconclusive are left out. Active and inactive are the calls of the source. Unless noted, the limit is not given here; nearly all actives have AC50 up to about 26 µM.

One may read the AC50 as the concentration giving half of the maximal activity seen. In general, IC50 refers to the midpoint of a concentration-inhibition curve.

A short description of experiment [1]: growth inhibition of DIPG glioma cells, dose response, cell-based, SU-DIPG-XVII, MIPE5.0, CellTiter-Glo, qHTS (AID 1347060).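 As to AC50: cells exposed to compound for 48 hours before viability readout.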 Particulars: SU-DIPG-XVII viability, CellTiter-Glo ATP luminescence. Background: ATP-based viability assays read luminescence as a measure of living cells.
Experiment [2] in a line: growth inhibition of DIPG glioma cells, dose response, cell-based, SU-DIPG-XIII, MIPE5.0, CellTiter-Glo, qHTS (AID 1347064; cut-off not given, nearly all actives have AC50 up to about 23 µM;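 as to AC50: cells exposed to compound for 48 hours before the viability read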). Particulars: SU-DIPG-XIII viability, CellTiter-Glo ATP luminescence.
Experiment [3] in a line: viability loss in pontine glioma line – cell-based, SU-DIPG-XXV, MIPE5.0, CellTiter-Glo, qHTS, dose response (AID 1347065).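 Also: cells exposed to compound for 48 hours before ATP readout.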 The conditions noted are these: CellTiter-Glo ATP luminescence.
Experiment [4] can be described thus: JHH-DIPG-1 glioma cell viability, MIPE5.0 library, CellTiter-Glo luminescence, qHTS (AID 1347067).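 Also: cells exposed to compound for 48 hours before readout.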 The conditions noted are these: JHH-DIPG-1 glioma viability, CellTiter-Glo ATP luminescence.
The nature of experiment [5]: SU-DIPG-XXV glioma cell viability, MIPE5.0 library, qHTS (AID 1347068; cut-off not given, nearly all actives have IC50 up to about 30 µM;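 as to IC50: cells exposed to compound for 48 hours before viability readout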). (In qHTS, concentration-response curves come from the screen itself.)

Consider `NC[C@@](O)(c1ccc(Cl)cc1)c1ccc(-c2cn[nH]c2)cc1`, for which, in experiment [1], the outcome was inactive. Moreover, the values for the AC50 in experiment [2], in experiment [3] and in experiment [4] were 18.6 µM (active), 13.2 µM (active) and 26.3 µM (active), respectively. Further, the IC50 in experiment [5] was 23500 nM (active).

As for `COc1ccc(S(=O)(=O)Nc2cc(-c3csc(C#N)c3)ccc2C)cc1`, the AC50 in experiment [1] is 0.0742 µM (active); in experiment [2], 0.166 µM (active); in experiment [3], 0.148 µM (active); in experiment [4], 0.0934 µM (active). The IC50 in experiment [5] was 263 nM (active).

For `C[C@H](Nc1nc(N[C@H](C)C(F)(F)F)nc(-c2cccc(Cl)n2)n1)C(F)(F)F`, the call in experiment [1], in experiment [2], in experiment [3], in experiment [4] and in experiment [5] was inactive.

As to `COc1cc(F)ccc1-c1ncnc(Nc2cccc(CS(C)(=N)=O)c2)n1` (stereo not given), the AC50 in experiment [1] is 1.48 µM (active); in experiment [2] it was 1.48 µM (active); in experiment [3], 1.66 µM (active); in experiment [4], 1.86 µM (active). For the same compound, in experiment [5], the IC50 is 1860 nM (active).

For `COc1cc(C(=O)NC2CCN(C)CC2)c(F)cc1Nc1ncc2c(n1)N(C1CCCC1)CC(F)(F)C(=O)N2C`, the AC50 was 0.0934 µM (active) in experiment [1], 1.86 µM (active) in experiment [2], 0.118 µM (active) in experiment [3] and 20.9 µM (active) in experiment [4]. The IC50 in experiment [5] was 4170 nM (active).

On to `CO[C@@H]1COCC[C@@H]1N[C@@H]1CC[C@@](C(=O)N2CCc3ncc(C(F)(F)F)cc3C2)(C(C)C)C1`, for which the call in experiment [1], in experiment [2], in experiment [3], in experiment [4] and in experiment [5] was inactive.

With `O=C(NC[C@H](O)CN1CCc2ccccc2C1)c1cc(NC2COC2)ncn1`, in experiment [1], the AC50 was 23.5 µM (active). Moreover, the compound was called inactive in experiment [2], in experiment [3], in experiment [4] and in experiment [5].

Regarding `CC(C)Nc1cc(-c2c[nH]c(C(=O)N[C@H](CO)c3cccc(Cl)c3)c2)c(Cl)cn1`, the AC50 is 1.48 µM (active) in experiment [1], 4.17 µM (active) in experiment [2], 3.32 µM (active) in experiment [3] and 1.66 µM (active) in experiment [4]. Also, in experiment [5], the IC50 is 14800 nM (active).

Turning to `CCN1CCN(Cc2ccc(NC(=O)c3ccc(C)c(/C=C/c4cnc5[nH]ccc5c4OC)c3)cc2C(F)(F)F)CC1`, the AC50 in experiment [1] is 1.86 µM (active); in experiment [2], 2.35 µM (active); in experiment [3], 2.09 µM (active); in experiment [4], 3.72 µM (active). In addition, the IC50 in experiment [5] was 3720 nM (active).

In the case of `CCCCNc1ncc2c(-c3ccc(CN4CCN(C)CC4)cc3)cn(C3CCC(O)CC3)c2n1` (stereo not given), the AC50 is 1.48 µM (active) and 1.32 µM (active) in experiment [1]; 2.35 µM (active) and 1.86 µM (active) in experiment [2]; 742 nM (active) and 934 nM (active) in experiment [3]; 3.32 µM (active) and 2.95 µM (active) in experiment [4]. Further, the IC50 in experiment [5] is 3320 nM (active).

On to `C=CCN1C[C@H](C(=O)N(CCCN(C)C)C(=O)NCC)CC2c3cccc4[nH]cc(c34)C[C@H]21` (stereo not given in full), for which the outcome in experiment [1], in experiment [2], in experiment [3], in experiment [4] and in experiment [5] was inactive.

Take `COC(C)(C)CCn1nc(Nc2c(C)cccc2C)c2cnc(Nc3ccc(OCCN4CCCC4)c(F)c3)nc21`: the AC50 in experiment [1] was 16.6 µM (active); in experiment [2], 18.6 µM (active); in experiment [3], 14.8 µM (active); in experiment [4], 16.6 µM (active). The IC50 in experiment [5] is 16600 nM (active).

With `Nc1ncccc1-c1nc2ccc(-c3ccccc3)nc2n1-c1ccc(C2(N)CCC2)cc1`, the AC50 in experiment [1] was 11.8 µM (active); in experiment [2], 4.17 µM (active); in experiment [3], 2.95 µM (active); in experiment [4], 5.9 µM (active). Besides, the IC50 in experiment [5] is 20900 nM (active).

With `C[C@@H](Oc1cc(C(=O)Nc2ccc(C(=O)N3CCN(C)CC3)cc2)nnc1N)c1c(Cl)ccc(F)c1Cl`, the AC50 is 0.118 µM (active) in experiment [1], 0.417 µM (active) in experiment [2], 0.742 µM (active) in experiment [3] and 16.6 µM (active) in experiment [4]. The IC50 in experiment [5] was 7420 nM (active).

For `C=C1C[C@@H]2CC[C@@]34C[C@H]5O[C@H]6[C@@H](O3)[C@H]3O[C@H](CC[C@@H]3O[C@H]6[C@H]5O4)CC(=O)C[C@@H]3[C@@H](OC)[C@@H](C[C@H](O)CN)O[C@H]3C[C@H]3O[C@@H](CC[C@@H]1O2)C[C@@H](C)C3=C`, the AC50 was 0.0027 µM (active) in experiment [1], 0.0428 µM (active) in experiment [2], 0.00121 µM (active) in experiment [3] and 0.00959 µM (active) in experiment [4]. For the same compound, in experiment [5], the IC50 is 9.59 nM (active).

With `CC(C)(NS(=O)(=O)c1ccc2c(Cl)cnc(N=C(N)N)c2c1)C(=O)O`, the compound was called inactive in experiment [1], in experiment [2], in experiment [3], in experiment [4] and in experiment [5].

Turning to `COC(=O)N(CC(=O)O)Cc1cccc(OCc2nc(-c3ccc(Cl)cc3)oc2C)c1`, the call in experiment [1], in experiment [2], in experiment [3], in experiment [4] and in experiment [5] was inactive.

On to `O=C(NO)c1ccc(C2=Nc3ccccc3Oc3ccccc32)cc1`, for which the AC50 was 10.5 µM (active) in experiment [1], 5.25 µM (active) in experiment [2], 7.42 µM (active) in experiment [3] and 11.8 µM (active) in experiment [4]. For the same compound, the IC50 in experiment [5] is 14800 nM (active).

Turning to `Cc1ccc(NC(=O)Nc2nnc(Sc3ncnc4cc(OCCCN5CCOCC5)ccc34)s2)cc1`, the AC50 is 2.95 µM (active) in experiment [1], 2.63 µM (active) in experiment [2], 1.86 µM (active) in experiment [3] and 2.35 µM (active) in experiment [4]. In addition, in experiment [5], the compound was called inactive.

As for `CN1CCN(Cc2ccc(Nc3ncc(Cl)c(Nc4ccccc4S(=O)(=O)N(C)C)n3)cc2)CC1`, the AC50 was 0.191 µM (active) in experiment [1], 0.241 µM (active) in experiment [2], 0.135 µM (active) in experiment [3] and 0.382 µM (active) in experiment [4]. In addition, the IC50 in experiment [5] is 382 nM (active).

`Cc1c(CN2CCC(Nc3ncnc4sc(CC(F)(F)F)cc34)CC2)ccc2c1cc(C#N)n2Cc1cn[nH]c1`: the AC50 in experiment [1] is 20.9 µM (active); in experiment [2] it was 23.5 µM (active); in experiment [3], 29.5 µM (active); in experiment [4], 18.6 µM (active). Moreover, in experiment [5], the compound was called inactive.

With `CNCCn1c(=O)c2cc(OC)c(OC)cc2c2cnc3cc4c(cc3c21)OCO4`, the AC50 was 0.0215 µM (active) in experiment [1], 1.71 µM (active) in experiment [2], 1.52 µM (active) in experiment [3] and 0.481 µM (active) in experiment [4]. Besides, in experiment [5], the compound was called inactive.
